Our source for the Potency values is PubChem BioAssay (Tox21).

Calls of active or inactive are those of the source. Entries that show only a call come without a potency. Calls come from the whole dose curve; as a rule, active = well fitted curve in the direction sought with a large enough effect in the repeat runs; inconclusive = weak or mixed curves; inactive = flat fitted curve, though single readings scatter.

The experiment is described as follows: qHTS assay to test for compound auto fluorescence at 590 nm (red) in HEK293 cell free culture (AID 720683). The note with it: cell-free medium autofluorescence, Ex540/Em590 red; series mostly up to 46 µM. The source says:
U.S. Tox21 Program National Center for Advancing Translational Sciences [NCATS] NIH Chemical Genomics Center [NCGC] U.S. Environmental Protection Agency [EPA] National Institutes of Environmental Health Sciences [NIEHS] National Toxicology Program [NTP] U.S. Food and Drug Administration [FDA] Tox21 Assay Overview: Compound auto fluorescence often interferes with screening of the compound library against various biological targets and signaling pathways. Some of these compounds may have fluorophoric properties. Such properties may interfere with the assay outputs resulting in false positives and/or negatives. To decrease such complications and ensure the compound activities are relevant in terms of biological response, the Tox21 10K compound library was screened for auto fluorescence. From the fluorophores used as reporter signals in our screening assays, the auto fluorescence equivalencies of compounds against three fluorophores have been evaluated: Triamterene, Fluorescein and Rose Bengal sodium for blue, green and red fluorescence, respectively. The fluorescence intensities were measured using Excitation/Emission wavelengths at 405/460nm, 485/535nm and 540/590nm for blue, green and red labels, respectively. This assay includes the red fluorescence data.
Tox21 Assay Protocol Summary: 5 uL of culture medium (DMEM containing 10% FBS) per well was dispensed into black wall/clear bottom 1536-well plates using a Multidrop Combi Dispenser (ThermoFisher Scientific, Waltham, MA). After 23 nL compound or DMSO vehicle was transferred into assay plate by a pintool work station (Kalypsys, San Diego, CA), fluorescence intensities in the assay plates were measured by an Envision (PerkinElmer, Shelton, CT) plate reader using three labels for measuring blue, green and red fluorescence at […] 460, 535 and 590nm respectively.
For orientation: In qHTS, concentration-response curves come from the screen itself.
Turning to `CC(C)CN(C[C@@H](O)[C@H](Cc1ccccc1)NC(=O)O[C@@H]1CCOC1)S(=O)(=O)c1ccc(N)cc1`, the Potency result was “inactive”.

In the case of `CC[N+](C)(C)Cc1ccccc1Br`, the Potency entry is “inactive”.

Consider `CC(O)[C@H]1CC[C@H]2[C@@H]3CC[C@@H]4C[C@@H](O)CC[C@]4(C)[C@H]3CC[C@]12C` (stereo not given in full), for which the Potency entry was “inactive”.

For the compound `O=P(O)(O)OC(Cn1cncn1)(Cn1cncn1)c1ccc(F)cc1F`, the Potency result was “inactive”.

For `CC(=O)OC[C@H]1O[C@@H](O[C@H]2[C@H](O)[C@@H](OC(=O)c3ccccc3C(=O)O)[C@H](O)O[C@@H]2COC(C)=O)[C@H](O)[C@@H](OC(=O)c2ccccc2C(=O)O)[C@@H]1O`, the Potency result is “inactive”.

For `CC[C@@]1(O)C[C@H](O[C@H]2C[C@H](N(C)C)[C@H](O[C@H]3C[C@H](O)[C@H](O[C@H]4CCC(=O)[C@H](C)O4)[C@H](C)O3)[C@H](C)O2)c2c(cc3c(c2O)C(=O)c2c(O)cccc2C3=O)[C@H]1C(=O)OC`, the Potency entry was “inactive”.

For the compound `CC(C)[C@H](N)C(=O)OCC(CO)OCn1cnc2c(=O)[nH]c(N)nc21` (stereo not given in full), the Potency entry was “inactive”.

As for `CO[C@H]1[C@@H](O)[C@H](N)[C@@H](O[C@H]2O[C@H]([C@H](C)N)CC[C@H]2N)[C@H](O)[C@@H]1N(C)C(=O)CN`, the Potency entry was “inactive”.

Regarding `CCCCC(=O)O[C@H]1CC[C@H]2[C@@H]3CCc4cc(O)ccc4[C@H]3CC[C@]12C`, the Potency entry was “inactive”.

`NC(=O)OCC(O)COc1ccc(Cl)cc1` (stereo not given): the Potency result was “inactive”.

Turning to `CC(C)(C)NCC(O)CSc1nc(-c2ccc(C(N)=O)s2)cs1` (stereo not given), the Potency entry is “inactive”.

With `CN(C)c1ccc(C(=C2C=CC(=[N+](C)C)C=C2)c2c(O)c(S(=O)(=O)[O-])cc3cc(S(=O)(=O)O)ccc23)cc1`, the Potency result was “inactive”.

For the compound `CO[C@@H]1[C@@H](O[C@@H]2O[C@H](C)[C@@H](O[C@H]3C[C@@](C)(O)[C@@H](O)[C@H](C)O3)[C@H](N(C)C)[C@H]2O)[C@@H](CC=O)C[C@@H](C)[C@@H](O[C@@H]2CC[C@H](N(C)C)[C@@H](C)O2)/C=C/C=C/C[C@@H](C)OC(=O)C[C@H]1O`, the Potency result was “inactive”.

Turning to `Cc1ccccc1CNc1ncnc2c1ncn2[C@@H]1O[C@H](CO)[C@@H](O)[C@H]1O`, the Potency entry was “inactive”.

On to `CN(C)CCOc1ccccc1Cc1ccccc1` (tested in a mixture with another compound), for which the Potency entry was “inactive”.

With `CCCCc1cc2c(=O)c(C(=O)OC)c[nH]c2cc1OCc1ccccc1`, the Potency entry is “inactive”.

Consider `CCNC(=O)[C@@H]1CCCN1C(=O)[C@H](CCCN=C(N)N)NC(=O)[C@H](CC(C)C)NC(=O)[C@@H](CC(C)C)NC(=O)[C@H](Cc1ccc(O)cc1)NC(=O)[C@H](CO)NC(=O)[C@H](Cc1c[nH]c2ccccc12)NC(=O)[C@H](Cc1cnc[nH]1)NC(=O)[C@@H]1CCC(=O)N1`, for which the Potency entry was “inactive”.

On to `Cc1cc(Nc2ccccc2C(=O)O)ccc1Cl`, for which the Potency result is “inactive”.

With `NC(=S)N=Nc1ccc(NN=C(N)N)cc1`, the Potency entry was “inactive”.

Consider `[O]=[Bi][O][Bi]=[O]`, for which the Potency result was “inactive”.

In the case of `Cc1cc(O)c2c(c1)O[C@@]1(C)CC[C@H]3C(C)(C)CCCC34CO[C@@H]2[C@H]41` (stereo not given in full), the Potency entry was “inactive”.

On to `C/C(=C(\CCOC(=O)c1ccccc1)SS/C(CCOC(=O)c1ccccc1)=C(/C)N(C=O)Cc1cnc(C)nc1N)N(C=O)Cc1cnc(C)nc1N`, for which the Potency entry is “inactive”.

In the case of `CCC(C)[C@H]1O[C@]2(C=C[C@@H]1C)C[C@@H]1C[C@@H](C/C=C(\C)[C@@H](O[C@H]3C[C@H](OC)[C@@H](O[C@H]4C[C@H](OC)[C@H](NC(C)=O)[C@H](C)O4)[C@H](C)O3)[C@@H](C)/C=C/C=C3\CO[C@@H]4[C@H](O)C(C)=C[C@@H](C(=O)O1)[C@]34O)O2` (stereo not given in full), the Potency result was “inactive”.

In the case of `CO[C@H]1C[C@H](O[C@@H]2/C(C)=C/C[C@@H]3C[C@@H](C[C@]4(CC[C@H](C)[C@@H](C5CCCCC5)O4)O3)OC(=O)[C@@H]3C=C(C)/C(=N/O)[C@H]4OC/C(=C\C=C\[C@@H]2C)[C@]43O)O[C@@H](C)[C@@H]1O`, the Potency entry was “inactive”.

For `CC(C)(C)NC(=O)[C@H]1CC[C@H]2[C@@H]3CC=C4C=C(C(=O)O)CC[C@]4(C)[C@H]3CC[C@]12C`, the Potency entry is “inactive”.

In the case of `CC(=O)c1ccc2c(c1)N(CCCN1CCN(CCO)CC1)c1ccccc1S2`, the Potency result was “inactive”.

Consider `O=C1O[C@H]2[C@H](O)[C@@H]1OC(O)[C@H]2O` (stereo not given in full), for which the Potency result was “inactive”.

With `O=C1C(=O)c2ncccc2-c2cccnc21`, the Potency result was “inactive”.

For the compound `N=C(N)c1ccc(OCCCOc2ccc(C(=N)N)cc2Br)c(Br)c1`, the Potency result was “inactive”.

As for `CC(=O)N[C@@H]([C@@H](O)[C@H](O)[C@H](O)CO)[C@@H](O)CC(=O)C(=O)O`, the Potency result was “inactive”.

For the compound `CC[C@H](C)[C@@H]1NC(=O)[C@H](Cc2ccc(O)cc2)NC(=O)[C@@H](N)CSSC[C@@H](C(=O)N2CCC[C@H]2C(=O)N[C@@H](CC(C)C)C(=O)NCC(N)=O)NC(=O)[C@H](CC(N)=O)NC(=O)[C@H](CCC(N)=O)NC1=O`, the Potency result is “inactive”.

Turning to `CCCCCCCCCCCCCCCCCC(=O)OC[C@@H](O)[C@H]1OC[C@H](O)[C@H]1O`, the Potency entry is “inactive”.

With `CCN(CC)CCOc1ccc2nc(N(C)C)sc2c1`, the Potency entry was “inactive”.

Take `CC[C@@H]1/C=C(\C)C[C@H](C)C[C@H](OC)[C@H]2O[C@@](O)(C(=O)C(=O)N3CCCC[C@H]3C(=O)O[C@H](/C(C)=C/[C@@H]3CC[C@@H](Cl)[C@H](OC)C3)[C@H](C)[C@@H](O)CC1=O)[C@H](C)C[C@@H]2OC`: the Potency entry was “inactive”.

For the compound `CCCCCCCCCCCCCCCC(=O)OC[C@@H](COP(=O)([O-])OCC[N+](C)(C)C)OC(=O)CCCCCCCCCCCCCCC`, the Potency entry is “inactive”.

For the compound `CCOC(=O)[C@H](CCc1ccccc1)N[C@@H](C)C(=O)N1CC2(C[C@H]1C(=O)O)SCCS2`, the Potency result is “inactive”.

Turning to `CC(=O)OCC(=O)[C@@]1(O)[C@H](C)C[C@H]2[C@@H]3C[C@H](F)C4=CC(=O)C=C[C@]4(C)[C@H]3[C@@H](O)C[C@@]21C`, the Potency entry is “inactive”.

Take `CC(=O)Nc1c(I)c(C(=O)N[C@H]2C(O)O[C@H](CO)[C@@H](O)[C@@H]2O)c(I)c(N(C)C(C)=O)c1I` (stereo not given in full): the Potency entry is “inactive”.

For `CC(CCc1ccc(O)cc1)NCC(O)c1ccc(O)cc1` (stereo not given), the Potency entry is “inactive”.

For `C=CCN1CCCC1CNC(=O)c1cc(S(N)(=O)=O)cc(OC)c1OC` (stereo not given), the Potency result is “inactive”.
